Experimental data as given in PubChem BioAssay AID2013 (Sanford-Burnham Center for Chemical Genomics, 2009).
The whole screen tested about 290,000 compounds, of which about 370 (0.13%) were called active. The sample holds actives, similar compounds and a random draw of the others, so the mix is not that of the screen. Entries with a potency or affinity are not part of this list. A number with no mark means an inactive call.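 How the source made its calls: active means spots per cell inhibited over 60%, with over 100 cells counted and total cytoplasm intensity under 500,000; inconclusive means wells with under 100 cells, flagged as likely toxic; inactive means the rest.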

target: G-protein coupled receptor 55 (Homo sapiens) (UniProt Q9Y2T6); assay: GPR55 antagonists blocking LPI-driven arrestin recruitment, primary screen, imaging, U2OS, beta-arrestin-GFP, LPI agonist (AID 2013); conditions: U2OS GPR55 beta-arrestin-GFP translocation imaging, LPI antagonism; at 10 µM; stronger effect = higher value;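 further: U2OS cells stably carrying GPR55 and arrestin-GFP stimulated by 5 µM LPI near EC80; imaged beta-arrestin-GFP aggregate spots per cell after agonist stimulation; plate controls were LPI-stimulated DMSO wells for no effect and DMSO wells without LPI for full effect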
Sequence (Q9Y2T6 whole entry, looked up): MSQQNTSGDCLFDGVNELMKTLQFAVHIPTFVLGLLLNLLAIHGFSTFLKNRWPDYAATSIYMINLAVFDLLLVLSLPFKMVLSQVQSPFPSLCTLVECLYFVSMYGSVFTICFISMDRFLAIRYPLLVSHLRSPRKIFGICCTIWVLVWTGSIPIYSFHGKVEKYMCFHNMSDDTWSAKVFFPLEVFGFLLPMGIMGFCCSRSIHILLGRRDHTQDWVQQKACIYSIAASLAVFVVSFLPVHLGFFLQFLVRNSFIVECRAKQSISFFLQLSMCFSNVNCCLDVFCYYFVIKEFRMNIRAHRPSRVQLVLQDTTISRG

| SMILES | inhibition |
| --- | --- |
| Cc1cccn2c(=O)c(/C=C(\C#N)S(=O)(=O)c3ccccc3)c(N3CCN(Cc4ccccc4)CC3)nc12 | 22.8% |
| Cc1nc(C(Cl)(Cl)Cl)nc2[nH]ccc(=O)c12 | 4.1% |
| CC(=O)Oc1ccc(C(=O)Cc2ccccn2)c(O)c1 | 1% |
| O=C(Nc1ccc(F)cc1)c1ccccc1Oc1ccc(C(F)(F)F)cc1[N+](=O)[O-] | 24.3% |
| Cc1ccc(C)c(N2CCN(C(=O)Cn3ncc4c([nH]c5ccc(C)cc54)c3=O)CC2)c1 | 0.4% |
| CCc1nnc(NS(=O)(=O)c2ccc(NC(=O)Nc3ccc(OC)cc3)cc2)s1 | -0.7% |
| COc1ccc(-c2oc(/N=C/N3CCCC3)c(C#N)c2-c2ccc(OC)cc2)cc1 | 14.8% |
| CC1CC(Nc2ccccc2)c2ccccc2N1C(=O)c1ccco1 (stereo not given) | 6.5% |
| O=C(Nc1ccc(N2CCOCC2)cc1)c1cc(-c2ccncc2)nc2ccccc12 | 15.8% |
| O=C(CNC1CCCCC1)N1CCc2ccccc2C1 | -1.3% |
| CCOC(=O)C(C)(C)N(Cc1ccccc1C)S(=O)(=O)c1ccc(Cl)c([N+](=O)[O-])c1 | 44% |
| COc1ccc2c(C)cc(SCn3nnc4ccccc4c3=O)nc2c1 | -3.7% |
| OC(COc1cccc2ccccc12)CN1CCCC1 (stereo not given) | -4.7% |
| Cc1[nH]c2ccccc2c1[C@H]1[C@@H](CC#N)C1(C)C | 30.6% |
| Cc1cc(C2(c3ccc(O)c(C)c3)OC(=O)c3ccccc32)ccc1O | 83.2% (active) |
| O=c1[nH]c2ccccc2nc1-c1c[nH]c2ccccc12 | 12.2% |
| COC(=O)c1ccccc1SCc1csc(C)n1 | 5.7% |
| Cc1ccc(-c2noc(CSc3nnc(Cc4cccs4)n3-c3ccccc3)n2)cc1 | 16.9% |
| COc1ccc(C(=O)NNC(=O)c2cccc(F)c2)cc1 | -5.9% |
| CN1C(=O)/C(=C\c2ccccc2OCc2ccccc2)SC1=S | -1.8% |
| CC(c1nnnn1C(C)(C)C)N(Cc1cccnc1)Cc1ccccc1Cl (stereo not given) | 11.1% |
| CCOC(=O)C(=O)c1cn(C2OCC(OC(C)=O)C(OC(C)=O)C2OC(C)=O)c2ccccc12 (stereo not given) | 6.8% |
| CC(C(=O)Nc1ccccc1Oc1ccccc1)c1ccccc1 (stereo not given) | 83.2% (active) |
| CC(C)(C)OC(=O)N1CCC(c2c(C(=O)NC3CC3)cnn2-c2ccc(Cl)cc2)CC1 | 4.1% |
| S=C(Nc1cccc(Cl)c1)Nc1ccccc1Oc1ccccc1 | 8.7% |
